Experimental data: PubChem BioAssay AID485270 (The Scripps Research Institute Molecular Screening Center, 2010)
Hit rate of the full screen: of about 330,000 compounds, about 5,800 (1.8%) were called active. Many of the other results were omitted from the sample, so actives are more common in it than they were. Values without a mark were called inactive. Cut-off read from the data, not from the text of the source: active = inhibition mostly above about 38% (no sharp cut-off); inactive = mostly below about 40%.

These compounds were tested against Orexin/Hypocretin receptor type 1 (Homo sapiens) (UniProt O43613) (assay: antagonists of human orexin 1 receptor (OX1R) (AID 485270;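 note: 0% = agonist challenge alone and 100% = reference antagonist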)). Settings: OX1R-expressing cells, FRET antagonist read-out; at 6.6 µM; active compounds read high.
Sequence of Orexin/Hypocretin receptor type 1 (Homo sapiens) (O43613 whole entry, looked up): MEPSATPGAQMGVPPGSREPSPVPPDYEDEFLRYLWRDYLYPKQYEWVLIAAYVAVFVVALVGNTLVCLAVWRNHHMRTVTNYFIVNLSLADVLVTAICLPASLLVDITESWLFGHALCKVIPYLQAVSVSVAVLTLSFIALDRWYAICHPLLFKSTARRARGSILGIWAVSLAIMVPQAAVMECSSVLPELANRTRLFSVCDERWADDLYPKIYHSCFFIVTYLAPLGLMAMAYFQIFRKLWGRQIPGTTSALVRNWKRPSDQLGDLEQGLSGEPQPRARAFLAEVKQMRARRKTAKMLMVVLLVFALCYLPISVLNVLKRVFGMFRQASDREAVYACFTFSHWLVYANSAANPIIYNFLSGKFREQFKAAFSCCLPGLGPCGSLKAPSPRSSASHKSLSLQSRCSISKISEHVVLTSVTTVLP
`Cc1cc([N+](=O)[O-])ccc1NC1CCCC1` showed an inhibition of 10.2%.
With `Cc1cccc(C)c1OC(=O)CSc1nnc(-c2ccccc2)o1` the inhibition was 27.6%.
`O=C1c2ccccc2C(=O)c2c1cccc2N1CCN(C/C=C/c2ccccc2)CC1` showed an inhibition of 20.4%.
In the case of `CSc1ccccc1OCc1cc(C(=O)N(C)CCc2c(C)n[nH]c2C)no1`, the inhibition is reported as 43.7% (active).
With `c1ccc2c(CCN3CCNC[C@H]3Cc3cccc4ccccc34)cccc2c1` the inhibition was 3.65%.
`CC[C@]12c3[nH]c4ccc(OC)cc4c3CCN1C(=O)C(CC(=O)NCCN1CCOCC1)C[C@@H]2C(=O)N1CCN(C(=O)C2CC2)CC1` (some centres not stated) showed an inhibition of 17.4%.
In the case of `COc1ccc(-n2c(C)cc(C(=O)CSc3nnc(-c4cccs4)o3)c2C)cc1`, the inhibition is reported as 39.4% (active).
In the case of `Cc1noc(C)c1NC(=O)Nc1cccc2c1O[C@H](CN(C)C(=O)Nc1ccccc1)[C@@H](C)CN([C@H](C)CO)C2=O`, the inhibition is reported as 6.95%.
`Cc1ccc(C(=O)Nc2ccn(C)n2)cc1` was tested, and the inhibition was -1.37%.
With `COc1ccc(N(C)C(=O)CCS(=O)(=O)c2cccc3nsnc23)cc1` the inhibition was 128% (active).
With `O=C(CN1C(=O)NC2(CCCCCCC2)C1=O)NCc1ccc(F)cc1` the inhibition was 8.6%.
With `COc1ccc(C(=O)COC(=O)c2ccc([N+](=O)[O-])s2)cc1OC` the inhibition was 38.5% (active).
For `Cc1cc(NC(=O)c2cccc(N3C(=O)CCC3=O)c2)no1`, the inhibition was 11.9%.
In the case of `C=CCC[C@@H](Cc1ccc(F)cc1)C(=O)OC[C@@H](C)NC(=O)[C@H](CC=C)CC(=O)N(CCO)Cc1ccccc1`, the inhibition is reported as 7.32%.
`NS(=O)(=O)c1ccc(CCNC(=O)CNC(=O)Cc2ccccc2)cc1` gave an inhibition of 1.42%.
In the case of `CCN(C(=O)COC(=O)c1sccc1C)c1c(N)n(Cc2ccccc2)c(=O)[nH]c1=O`, the inhibition is reported as 21.4%.
For `CCNC(=O)CSc1nc(-c2ccccc2)cs1`, the inhibition was 16.1%.
With `CC(C)(C)NC(=O)CN(C(=O)c1csnn1)c1ccccc1-c1ccccc1` the inhibition was 67.4% (active).
In the case of `CCn1nc(C(=O)NNS(=O)(=O)c2cc(/C=C/C(=O)O)cc(OC)c2OC)c2ccccc2c1=O`, the inhibition is reported as 3.49%.
Compound `COc1ccc(-c2nc(CS(=O)CC(=O)NCc3ccccn3)c(C)o2)cc1` (configuration not stated) has an inhibition of 1.65%.
For `COc1ccc(-c2noc(CCCC(=O)NC3CCCC3)n2)cc1OC`, the inhibition was 14.1%.
Compound `O=C(Cn1cnc2ccccc2c1=O)NNC(=O)c1ccccc1F` has an inhibition of 6.41%.
`CCOc1ncccc1C(=O)Nc1ccc2c(c1)OCCO2` gave an inhibition of 14.1%.
Compound `COc1ccc(N(C)S(=O)(=O)c2cccc3nsnc23)cc1` has an inhibition of 33.6%.
With `Cc1ccnc(-n2sc3ccccc3c2=O)n1` the inhibition was 15.6%.
With `COc1ccc(CNC(=O)C2CCN(C(=O)c3ccco3)CC2)cc1` the inhibition was 14.6%.
`Cc1c(/C=N/N2C(=O)C3C4C=CC(C4)C3C2=O)c2ccccc2n1C` (configuration not stated) showed an inhibition of 1.17%.
